Data on 26 compounds can be found in PubChem BioAssay (Tox21).

SMILES strings stand for the structures. Where “and” joins values, the source holds several entries; their conditions need not be identical. Identical values can stand only once. A number with no mark means an inactive call. Records with an inconclusive call do not appear. Calls of active or inactive are those of the source. Calls come from the whole dose curve; as a rule, active = well fitted curve in the direction sought with a large enough effect in the repeat runs; inconclusive = weak or mixed curves; inactive = no such curve, though single readings can be large; an effect the other way counts as inactive or inconclusive.

Assay [1] is described as follows: Caspase-3/7 induction in HepG2 cells by small molecules, qHTS assay (AID 1346978). Note: nearly all actives have a fitted effect of over 15% in size. Note: potency is the fitted concentration of half-maximal effect. The method, boiled down: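 Caspase-3/7 induction was measured by Caspase-Glo 3/7 luminescence (30 min, room temperature) after a 17 hr compound exposure of wild-type HepG2 cells seeded at 2,000 per well and pre-incubated 5 hr.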
For orientation: qHTS replaces the single test concentration by a dilution series.

Assay [2] can be described thus: Caspase-3/7 induction in CHO-K1 cells by small molecules, qHTS cell viability counter screen (AID 1346979). Note: nearly all actives have a fitted effect of over 35% in size. Note: potency is the fitted concentration of half-maximal effect. The method, boiled down:
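Following a 5hr settling period, CHO-K1 cells at 1,500 per well received DMSO-dissolved compounds. Cell viability was quantified 16hr later by CellTiter-Fluor fluorescence, measured after 1hr with reagent at 37C.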

A short description of assay [3]: Caspase-3/7 induction in CHO-K1 cells by small molecules, qHTS assay (AID 1346980). Note: nearly all actives have a fitted effect of over 15% in size. Note: potency is the fitted concentration of half-maximal effect. In short, it runs like this: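 Luminescent Caspase-Glo 3/7 read (30min, room temperature) quantified apoptosis induction. Cells were wild-type CHO-K1, treated with compound for 17hr at 37 C and 5% CO2.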
A short description of assay [4]: Caspase-3/7 induction in HepG2 cells by small molecules, qHTS cell viability counter screen (AID 1346981). Note: nearly all actives have a fitted effect of over 30% in size. Note: potency is the fitted concentration of half-maximal effect. In short, it runs like this: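 CellTiter-Fluor fluorescence measured viability in the same wells used for Caspase-Glo 3/7. HepG2 (wild type) at 2,000 cells/well were pre-incubated 5 hr, dosed, and given reagent at 16 hr, with 1 hr further at 37C.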
In assay [5] the target is Nuclear receptor subfamily 1 group I member 2 (Homo sapiens) (UniProt O75469). The assay is described as follows: Human pregnane X receptor (PXR) small molecule agonists, qHTS assay (AID 1346982). Note: nearly all actives have a fitted effect of over 35% in size. Note: potency is the fitted concentration of half-maximal effect. The method, boiled down: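 Agonist mode: luminescence from ONE-Glo after 24 h compound exposure at 37C in HepG2 cells carrying hPXR-responsive CYP3A4 luciferase, plated in charcoal-stripped serum medium 5 h beforehand.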

Assay [6] has as its target Nuclear receptor subfamily 1 group I member 2 (Rattus norvegicus) (UniProt Q9R1A7). Put plainly: Rat pregnane X receptor (rPXR) activation by small molecules, qHTS assay (AID 1346983). Note: nearly all actives have a fitted effect of over 20% in size. As to conditions: rPXR luciferase reporter cells, One-Glo luminescence, 24 h; active compounds read high. In short, it runs like this: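 Luminescent readout (One-Glo luciferase, 30 min room temperature) followed 24 hr compound treatment at 37 C of rPXR cells plated 2,000 per well and preincubated 5hr; qHTS format with compounds delivered in DMSO.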

Assay [7] concerns the target Nuclear receptor subfamily 1 group I member 2 (Homo sapiens) (UniProt O75469). The assay is described as follows: Human pregnane X receptor (PXR) activation by small molecules, qHTS assay (AID 1346985). Note: nearly all actives have a fitted effect of over 40% in size. The method, boiled down: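 DPX-2 cells (HepG2 co-transfected with a PXR response element and a CYP3A4-promoter luciferase construct) were seeded at 2,000 per well, rested 5 hr at 37C, then exposed to DMSO-dissolved compounds for 24 hr. Activation was read as luciferase luminescence.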

Assay [8] addresses Cytochrome P450 2D6 (Homo sapiens) (UniProt P10635). The assay is described as follows: Cytochrome P450 Family 2 Subfamily D Member 6 (CYP2D6) small molecule antagonists: luciferase reporter qHTS assay (AID 1671196). Note: nearly all actives have a fitted effect of over 50% in size. Note: potency is the fitted concentration of half-maximal effect. In short, it runs like this: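 CYP2D6 activity was followed as luminescence from its luciferin product after a 1 h NADPH-driven reaction at room temperature. Enzyme-substrate mix and compound were pre-incubated for 10 min, and the signal was read 20 min after adding detection reagent.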
In general terms: A reporter such as luciferase makes a cellular process visible.

In assay [9] the target is Cytochrome P450 2C19 (Homo sapiens) (UniProt P33261). The assay is described as follows: Cytochrome P450 Family 2 Subfamily C Member 19 (CYP2C19) small molecule antagonists: luciferase reporter qHTS assay (AID 1671197). Note: nearly all actives have a fitted effect of over 65% in size. Note: potency is the fitted concentration of half-maximal effect. In short, it runs like this:
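P450-Glo CYP2C19 system: enzyme-substrate mix with compound 10 min at room temperature, then NADPH regeneration solution, 1 h at 37C. Proluciferin-to-luciferin conversion detected by luminescence after 20 min with detection reagent; ketoconazole as positive control.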
% is set by controls: 0 for no effect and ±100 for the full control effect.

Sequence of Nuclear receptor subfamily 1 group I member 2 (Rattus norvegicus) (Q9R1A7 whole entry, looked up): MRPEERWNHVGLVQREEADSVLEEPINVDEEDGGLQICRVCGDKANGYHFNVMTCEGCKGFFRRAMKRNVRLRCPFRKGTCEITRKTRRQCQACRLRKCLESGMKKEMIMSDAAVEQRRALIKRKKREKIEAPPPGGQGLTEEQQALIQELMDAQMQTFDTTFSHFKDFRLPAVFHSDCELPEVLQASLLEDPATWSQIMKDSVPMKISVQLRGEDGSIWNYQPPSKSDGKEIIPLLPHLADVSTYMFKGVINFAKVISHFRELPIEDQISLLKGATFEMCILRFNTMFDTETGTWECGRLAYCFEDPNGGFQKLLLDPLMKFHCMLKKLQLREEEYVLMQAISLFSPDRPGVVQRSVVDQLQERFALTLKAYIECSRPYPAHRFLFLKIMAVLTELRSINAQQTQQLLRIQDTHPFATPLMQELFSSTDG
Sequence of Cytochrome P450 2D6 (Homo sapiens) (P10635 whole entry, looked up): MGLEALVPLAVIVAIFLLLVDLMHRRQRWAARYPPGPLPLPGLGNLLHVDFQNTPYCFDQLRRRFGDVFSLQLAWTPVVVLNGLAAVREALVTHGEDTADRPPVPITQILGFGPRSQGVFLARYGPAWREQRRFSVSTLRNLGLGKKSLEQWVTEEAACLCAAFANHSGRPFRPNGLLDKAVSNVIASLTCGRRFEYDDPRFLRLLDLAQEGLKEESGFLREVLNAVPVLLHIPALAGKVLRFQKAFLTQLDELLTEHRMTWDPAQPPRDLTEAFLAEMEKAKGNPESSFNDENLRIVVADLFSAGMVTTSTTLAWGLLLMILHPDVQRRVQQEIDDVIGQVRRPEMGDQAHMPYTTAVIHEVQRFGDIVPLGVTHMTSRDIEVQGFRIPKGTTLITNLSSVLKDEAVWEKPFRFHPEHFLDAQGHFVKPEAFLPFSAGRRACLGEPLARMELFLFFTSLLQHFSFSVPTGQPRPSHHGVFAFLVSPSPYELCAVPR
Sequence of Nuclear receptor subfamily 1 group I member 2 (Homo sapiens) (O75469 whole entry, looked up): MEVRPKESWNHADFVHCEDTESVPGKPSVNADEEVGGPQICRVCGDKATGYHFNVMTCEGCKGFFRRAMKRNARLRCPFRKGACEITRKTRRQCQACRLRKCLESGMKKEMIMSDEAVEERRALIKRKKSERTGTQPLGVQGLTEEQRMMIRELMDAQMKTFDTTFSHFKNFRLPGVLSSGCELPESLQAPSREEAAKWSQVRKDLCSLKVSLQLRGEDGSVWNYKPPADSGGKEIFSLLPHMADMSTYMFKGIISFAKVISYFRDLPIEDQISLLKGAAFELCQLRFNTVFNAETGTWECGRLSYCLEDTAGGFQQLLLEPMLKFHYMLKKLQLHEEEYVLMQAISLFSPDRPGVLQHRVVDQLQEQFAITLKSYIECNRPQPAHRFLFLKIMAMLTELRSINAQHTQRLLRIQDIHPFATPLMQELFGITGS
Sequence of Cytochrome P450 2C19 (Homo sapiens) (P33261 whole entry, looked up): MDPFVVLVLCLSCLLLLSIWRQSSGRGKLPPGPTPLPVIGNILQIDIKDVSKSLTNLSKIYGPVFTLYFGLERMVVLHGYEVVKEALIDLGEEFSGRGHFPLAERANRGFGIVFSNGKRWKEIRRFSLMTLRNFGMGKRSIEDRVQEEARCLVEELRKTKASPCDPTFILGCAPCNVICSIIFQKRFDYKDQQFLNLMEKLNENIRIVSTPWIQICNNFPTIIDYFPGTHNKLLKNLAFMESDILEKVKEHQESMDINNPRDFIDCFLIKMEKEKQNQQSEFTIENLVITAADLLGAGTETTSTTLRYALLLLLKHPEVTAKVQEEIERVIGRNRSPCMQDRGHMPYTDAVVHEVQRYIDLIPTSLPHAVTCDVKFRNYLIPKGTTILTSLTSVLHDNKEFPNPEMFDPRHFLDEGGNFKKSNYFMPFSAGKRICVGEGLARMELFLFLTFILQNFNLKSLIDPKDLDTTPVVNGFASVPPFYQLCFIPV

Turning to `Cc1c(C)c2c(c(C)c1OC(=O)c1cccnc1)CC[C@@](C)(CCC[C@H](C)CCC[C@H](C)CCCC(C)C)O2`, the Potency entry in [1], in assay [2], in assay [3], in assay [4], in assay [5] and in [7] was “inactive” in each case. Also, the Potency entry in [8] and in [9] was “inactive” in each case. Besides, the max activation in assay [6] is 0.296%.

For `CCC(COC(=O)CCS)(COC(=O)CCS)COC(=O)CCS`, the Potency entry in [1], in assay [2], in assay [3], in assay [4] and in assay [8] was “inactive” throughout. The Potency in assay [5] was 21.7 µM (active).

As to `CCC(C)n1ncn(-c2ccc(N3CCN(c4ccc(OC[C@H]5CO[C@](Cn6cncn6)(c6ccc(Cl)cc6Cl)O5)cc4)CC3)cc2)c1=O` (stereo partly specified), the Potency result in assay [1], in [3], in [4] and in assay [8] was “inactive” in each case. Besides, the Potency in assay [2] was 5.96 µM (active); in assay [5], 2.98 µM (active).

As for `CC(C)(c1cc(Br)c(OCC(Br)CBr)c(Br)c1)c1cc(Br)c(OCC(Br)CBr)c(Br)c1` (stereo unspecified), the Potency entry in [1], in assay [2], in assay [3], in [4], in assay [5] and in assay [8] was “inactive” throughout.

`CN(C)C(=O)COC(=O)Cc1ccc(OC(=O)c2ccc(N=C(N)N)cc2)cc1`: the Potency entry in assay [1], in assay [2], in [3], in assay [4], in [5] and in assay [7] was “inactive” in each case. The Potency result in assay [9] is “inactive”. For the same compound, in assay [6], the max activation was -2.55%.

As for `Cc1cccc(C(=O)O)c1O`, the Potency entry in [1], in [2], in assay [3], in [4], in [5] and in assay [7] was “inactive” throughout. In addition, the Potency entry in [8] and in [9] was “inactive” in each case. Further, in [6], the max activation was -0.388%.

Consider `CC(CCc1ccccc1)NCC(O)c1ccc(O)c(C(N)=O)c1` (stereo unspecified), for which the Potency entry in assay [1], in assay [3] and in assay [7] was “inactive” each time. The Potency is 43.3 µM (active) in [2], 27.3 µM (active) in assay [4], 17.2 µM (active) in [5] and 0.564 µM (active) in assay [8]. The max activation in assay [6] is -0.392%.

For `O=c1oc2cc(O)ccc2c2oc3cc(O)ccc3c12`, the Potency result in assay [1], in assay [2], in assay [3] and in [4] was “inactive” throughout. For the same compound, the Potency in [5] is 65.7 µM (active).

Regarding `CC[N+](CC)(CC)CCOC(=O)C(C1CCCC1)C1CCCC1`, the Potency result in assay [1], in assay [2], in [3], in assay [4] and in [5] was “inactive” in each case. Also, the Potency in [8] is 1.95 µM (active).

Turning to `CCCCC(CC)COC(=O)CCCCC(=O)OCc1ccccc1` (stereo unspecified), the Potency result in assay [1], in assay [2], in assay [3], in assay [4], in [5] and in assay [8] was “inactive” throughout.

As to `CCCNCCC`, the Potency entry in assay [1], in [2], in assay [3], in assay [4] and in assay [5] was “inactive” each time.

On to `CCCCCCCCCCC[C@@H](C[C@@H]1OC(=O)[C@H]1CCCCCC)OC(=O)[C@H](CC(C)C)NC=O`, for which the Potency result in assay [1], in [3], in [4], in assay [5] and in [7] was “inactive” each time. For the same compound, the Potency in [2] is 16.8 µM (active). The max activation in [6] is -3.72%.

`CN(C)c1ccc(C(=C2C=CC(=[N+](C)C)C=C2)c2ccc(N(C)C)cc2)cc1`: the Potency in assay [1] is 19.2 µM (active) and 27.3 µM (active) and 26.6 µM (active); in [2] it was 1.71 µM (active) and 686 nM (active) and 2.37 µM (active); in [3] it was 7.66 µM (active) and 6.11 µM (active) and 8.41 µM (active); in assay [4] it was 17.1 µM (active) and 9.69 µM (active) and 8.41 µM (active); in assay [5], 2.42 µM (active); in assay [9], 19.9 µM (active) and 22.4 µM (active) and 21.9 µM (active). Moreover, the Potency entry in [7] was “inactive”.

Take `CCCCOC(=O)CO`: the Potency entry in assay [1], in assay [2], in [3], in assay [4] and in assay [5] was “inactive” in each case.

Regarding `CCO[Si](OCC)(OCC)OCC`, the Potency result in assay [1], in assay [2], in assay [3], in assay [4], in assay [5] and in assay [8] was “inactive” throughout.

For `CC1(C)CCC[C@]2(C)[C@H]3CCO[C@]3(C)CC[C@@H]12`, the Potency entry in assay [1], in assay [2], in assay [3], in [4], in assay [5] and in assay [8] was “inactive” throughout.

Turning to `CCCCCCOC(=O)C(C)CC` (stereo unspecified), the Potency result in assay [1], in assay [2], in assay [3], in [4], in [5] and in assay [8] was “inactive” throughout. Further, the Potency result in assay [9] is “inactive”.

As for `CCCCCCCCCCOC(=O)c1ccccc1C(=O)OCCCCCCCC`, the Potency entry in [1], in assay [2], in [3], in [4], in assay [5] and in assay [8] was “inactive” throughout.

As for `CCCCOC(=O)CC`, the Potency entry in assay [1], in [2], in assay [3], in [4], in assay [5] and in assay [8] was “inactive” throughout.

As to `O=C(O)c1cc(=O)c2ccccc2o1`, the Potency entry in assay [1], in [2], in assay [3], in assay [4], in assay [5] and in assay [7] was “inactive” in each case. Also, the Potency entry in [8] and in assay [9] was “inactive” in each case. Also, in [6], the max activation was -0.583%.

As to `CCC(C)[O-].CCC(C)[O-].CCOC(=O)/C=C(/C)[O-].[Al+3]`, the Potency entry in assay [1] and in assay [2] was “inactive” in each case.

As for `O=C1NC(=O)[C@@H]2CC=CC[C@H]12`, the Potency entry in [1], in assay [2], in assay [3] and in assay [4] was “inactive” each time.

Consider `CCO[C@@H]1O[C@H](C(COCc2ccccc2)OCc2ccccc2)[C@H](OCc2ccccc2)[C@H]1O` (stereo partly specified), for which the Potency result in assay [1] and in assay [3] was “inactive” throughout. In addition, the Potency in [2] is 29.8 µM (active).

For the compound `CC[N+](CC)(CC)CCOc1ccc(/C=C/c2ccccc2)cc1`, the Potency result in [1], in assay [2], in assay [3], in [4], in assay [5] and in assay [7] was “inactive” throughout. For the same compound, in assay [6], the max activation was -2.42%.

Consider `Cc1c(F)c(N2CCNC(C)C2)cc2c1c(=O)c(C(=O)O)cn2C1CC1` (stereo unspecified), for which the Potency result in [1], in [2], in [3], in assay [4], in assay [5] and in assay [7] was “inactive” throughout. Further, the Potency result in assay [9] is “inactive”. Further, in assay [6], the max activation is -0.343%.

As to `CCCCC(CC)CN1CN(CC(CC)CCCC)CC(C)(N)C1` (stereo unspecified), the Potency result in assay [1], in [2], in assay [3], in assay [4], in assay [7] and in assay [9] was “inactive” each time. For the same compound, the Potency in [5] was 21.1 µM (active); in assay [8] it was 0.309 µM (active). In addition, the max activation in assay [6] was -2.15%.
